Test results from PubChem BioAssay AID651725 (National Center for Advancing Translational Sciences (NCATS), 2012).
Out of some 360,000 compounds screened, about 2,000 (0.56%) were called active. Inconclusive results (about 2%) are left out. Cut-off read from the data, not from the text of the source: active = activity change below about -65%; inconclusive = mostly about -30% to -63%; inactive = weaker than that. Shown is part of a subset that was picked to be rich in actives.

The compounds below were run against Homeobox protein SIX1 (Homo sapiens) + Protein phosphatase EYA2 (Homo sapiens) (UniProt Q15475+O00167) (assay: qHTS Assay for Inhibitors of the Six1/Eya2 Interaction). Details: AlphaScreen GST-Six1/His-Eya2 binding, biochemical; active compounds read low.
How it was run: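 AlphaScreen with GST-Six1 and His-Eya2 (5X mix: 250 nM and 500 nM), glutathione donor and nickel acceptor beads; buffer 50 mM Tris pH 8.0, 300 mM NaCl, 1 mM TCEP; 1 h at 37 C in the dark.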
% is set by controls: 0 for no effect and ±100 for the full control effect.

Chain of Homeobox protein SIX1 (Homo sapiens) + Protein phosphatase EYA2 (Homo sapiens) (O00167 whole entry, looked up): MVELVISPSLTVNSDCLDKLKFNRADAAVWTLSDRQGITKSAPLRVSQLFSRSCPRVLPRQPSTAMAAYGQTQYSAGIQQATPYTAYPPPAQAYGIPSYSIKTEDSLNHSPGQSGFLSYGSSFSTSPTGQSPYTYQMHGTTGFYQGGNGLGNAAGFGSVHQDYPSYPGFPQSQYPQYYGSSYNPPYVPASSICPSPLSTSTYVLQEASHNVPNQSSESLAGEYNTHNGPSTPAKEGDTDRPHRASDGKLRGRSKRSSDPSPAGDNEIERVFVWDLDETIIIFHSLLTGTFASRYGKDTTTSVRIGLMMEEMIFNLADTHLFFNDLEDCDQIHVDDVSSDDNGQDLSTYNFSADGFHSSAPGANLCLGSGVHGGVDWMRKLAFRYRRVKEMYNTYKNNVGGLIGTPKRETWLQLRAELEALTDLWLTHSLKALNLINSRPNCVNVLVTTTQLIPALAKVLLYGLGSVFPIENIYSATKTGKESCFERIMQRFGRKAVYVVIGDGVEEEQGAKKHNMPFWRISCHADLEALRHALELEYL
Chain of Homeobox protein SIX1 (Homo sapiens) + Protein phosphatase EYA2 (Homo sapiens) (Q15475 whole entry, looked up): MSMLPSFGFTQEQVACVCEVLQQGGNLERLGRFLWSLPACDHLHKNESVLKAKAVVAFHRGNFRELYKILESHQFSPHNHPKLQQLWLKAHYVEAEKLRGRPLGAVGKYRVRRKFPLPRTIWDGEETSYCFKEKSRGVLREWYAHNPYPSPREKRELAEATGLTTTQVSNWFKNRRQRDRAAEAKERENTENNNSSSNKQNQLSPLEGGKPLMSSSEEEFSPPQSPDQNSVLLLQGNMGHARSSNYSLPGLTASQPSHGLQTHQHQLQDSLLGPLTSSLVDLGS

Row | Compound | activity change
1 | Cc1ncc(CO)c(/C=N/NC(=O)c2cccc(S(=O)(=O)N3CCCC3)c2)c1O | -82.4% (active)
2 | CCN(CC)C(=O)CSc1nc2ccccc2o1 | 6.18% (inactive)
3 | CC1(C)OC(=O)C2=C(C[C@@H](C3CC3)O[C@H]2CCc2cccc(Cl)c2)O1 | 7.67% (inactive)
4 | COc1ccc(NC(=O)CCNC(=O)Cn2cnc3sc4c(c3c2=O)CCCC4)cc1OC | -2.73% (inactive)
5 | COc1cccc(/C=N/Nc2ncc(C(F)(F)F)cc2Cl)c1O | -91.7% (active)
6 | O=C(N/N=C/c1cc([N+](=O)[O-])ccc1O)/C(=C\c1cccs1)NC(=O)c1ccccc1 | -90.3% (active)
7 | COc1ccccc1C(=O)NCC(=O)OCC(=O)NNC(=O)c1ccc(Br)cc1 | -6.57% (inactive)
8 | Cn1c(N)c(C(=O)COC(=O)c2cnc(Cl)c(Cl)c2)c(=O)n(C)c1=O | -92.3% (active)
9 | COC(=O)[C@@]12C[C@@H](CC(=O)N3CCCCC3)C(=O)N(Cc3ccc4c(c3)OCO4)C1=CCC(C)(C)C2 | -15.9% (inactive)
10 | Cc1ccc(CNC(=O)CCCNC(=O)c2ccc(Cl)cc2)n1C | -7.14% (inactive)
11 | Cc1cc(NC(=O)[C@H](C)NC(=O)c2ccco2)ccc1Br | 0.811% (inactive)
12 | CCn1c(/C=N/NC(=O)c2ccc(OC)cc2)nc2ccccc21 | -12.5% (inactive)
13 | CCN(CC)CCNCC(=O)Nc1ccc(Oc2ccccc2)cc1 | -5.73% (inactive)
14 | COc1cccc(/C=N/NC(=O)c2[nH]nc3c2CCc2ccccc2-3)c1O | -65.7% (active)
15 | Cc1cccc(C)c1NC(=O)C(c1cccc(F)c1)N1CCN(C)CC1 (centres undefined) | 1.36% (inactive)
16 | CC(C)NC(=O)C(=O)NCCCOC(C)C | 7.72% (inactive)
17 | COc1ccc(Cc2nnc(N/N=C/c3ccccc3O)[nH]c2=O)cc1OC | -85.7% (active)
18 | O=C1NC[C@H](CCCCN2CCN(CCc3ccccc3)C(=O)C2=O)N(CC2CCCCC2)C1=O | -4.53% (inactive)
19 | COc1ccc(Cc2nnc(SC)[nH]c2=O)cc1 | 0.132% (inactive)
20 | O=C(CSc1nc2ccccc2o1)N1CCN(c2ccccc2)CC1 | 0.782% (inactive)
21 | COc1ccc(/C=N/Nc2nc(-c3ccc(C)cc3)c(C#N)c(=O)[nH]2)cc1 | 1.97% (inactive)
22 | C=CCC[C@H](CCCCC)OC(=O)/C=C/[C@H](O)[C@@H](O)C[C@@H](O)CC=C | 9.69% (inactive)

Row | Compound | activity change
23 | CCCCOCCCNC(=O)C[C@@H]1C[C@@]2(C(=O)OC)CCCCC=C2N(CCC2=CCCCC2)C1=O | -2.51% (inactive)
24 | CNc1ccc(NC(C)=O)cc1[N+](=O)[O-] | -0.656% (inactive)
25 | CCOC(=O)[C@]12CCCC=C1N(CCC1=CCCCC1)C(=O)[C@H](CC(=O)NCCCCc1ccccc1)C2 | -0.886% (inactive)
26 | Nc1ccc2nc3c(=O)[nH]c(=S)[nH]c3nc2c1 | -79.3% (active)
27 | CC(C)(C)OC(=O)NCCCCCNC(=O)c1[nH]cnc1C(=O)Nc1nccs1 | -76.4% (active)
28 | CCOC(=O)N1CCN(C(c2ccnc3ccccc23)c2nnnn2-c2c(C)cccc2C)CC1 (centres undefined) | 18.3% (inactive)
29 | C/C(=N/NC(=O)CCc1ccccc1)c1ccco1 | 2.7% (inactive)
30 | C[C@H]1COc2cc(N3CCSCC3)ccc2S(=O)(=O)N1 | 3.55% (inactive)
31 | O=C(Nc1ccc(C(=O)O)cc1)/C(=C/c1ccc([N+](=O)[O-])cc1)NC(=O)c1ccccc1 | -4.68% (inactive)
32 | COCCNC(=O)C1C(=O)Nc2ccccc2C(=O)N1c1ccc2c(c1)OCCO2 (centres undefined) | 7.33% (inactive)
33 | O=C(COC(=O)Cc1ccc(Br)cc1)Nc1c(F)c(F)c(F)c(F)c1F | 1.31% (inactive)
34 | CC(NC(=O)c1ccco1)C(=O)Nc1nc(-c2ccccn2)cs1 (centres undefined) | -83.1% (active)
35 | COc1cccc(-n2c(SCC(=O)NC3CCS(=O)(=O)C3)nc3ccccc3c2=O)c1 (centres undefined) | -0.378% (inactive)
36 | COc1ccc(COC[C@H](CC(C)C)N2CCN(C(=O)c3cccc(C(F)(F)F)c3)CCC2=O)cc1 | 9.97% (inactive)
37 | COC(=O)c1ccc(NC(=O)CSc2nc(N)c(NC(=O)c3ccc(Br)o3)c(=O)[nH]2)cc1 | -66.4% (active)
38 | Cc1[nH]nc(SCC(=O)NCC(C)C)c1[N+](=O)[O-] | 3.57% (inactive)
39 | O=C(COc1ccccc1)Nc1nonc1NC(=O)COc1ccccc1 | -6.13% (inactive)
40 | COc1ccc(OC)c(CN2C(=O)CCC2(C)c2nnnn2Cc2ccccc2)c1 (centres undefined) | 0.523% (inactive)
41 | O=C(C[C@H]1CC[C@H]2[C@@H](COC[C@H](O)CN2C(=O)c2ccccn2)O1)N1CCN(c2ccccc2)CC1 | -7.33% (inactive)
42 | COc1ccc(CC(N)c2csc(NC(=O)Cc3ccccc3)n2)cc1 (centres undefined) | -12.1% (inactive)
43 | CCC(C(=O)NCc1ccccc1)n1c(Cc2cc(F)cc(F)c2)nc2ccccc21 (centres undefined) | -0.68% (inactive)
44 | Cc1c(NS(=O)(=O)c2ccc(NC3CCCC3)c([N+](=O)[O-])c2)c(=O)n(-c2ccccc2)n1C | -0.483% (inactive)
